Measured values: PubChem BioAssay (Tox21)
Inconclusive results are not listed. Entries that show only a call come without a potency. Unmarked numbers belong to inactive results. Calls of active or inactive are those of the source. Unless noted, the call rests on the fitted dose curve; in most records, active means well fitted curve in the direction sought with a large enough effect in the repeat runs; inconclusive means weak or mixed curves; inactive means no such curve, though single readings can be large; an effect the other way counts as inactive or inconclusive.

Experiments:
[1] = qHTS assay to identify small molecule antagonists of the estrogen related receptor (ERR) signaling pathway from Tox21 library - cell viability counter screen (AID 1224834); further: nearly all actives have a fitted effect of over 30% in size
Summary of the method: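 ERR cells, 2,000/well; 6 h settle at 37 C/5% CO2; pin-tool compound transfer in DMSO; 17.5 h at 37 C; CellTiter-Fluor, 30 min; fluorescence intensity.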

[2] = molecular target: Luciferin 4-monooxygenase (Photinus pyralis) (UniProt P08659); experiment: qHTS assay to identify small molecule inhibitors of firefly luciferase (AID 1224835); further: nearly all actives have a fitted effect of over 25% in size; further: potency means the concentration at half of the fitted maximal effect
Luciferin 4-monooxygenase (Photinus pyralis), sequence (P08659 whole entry, looked up): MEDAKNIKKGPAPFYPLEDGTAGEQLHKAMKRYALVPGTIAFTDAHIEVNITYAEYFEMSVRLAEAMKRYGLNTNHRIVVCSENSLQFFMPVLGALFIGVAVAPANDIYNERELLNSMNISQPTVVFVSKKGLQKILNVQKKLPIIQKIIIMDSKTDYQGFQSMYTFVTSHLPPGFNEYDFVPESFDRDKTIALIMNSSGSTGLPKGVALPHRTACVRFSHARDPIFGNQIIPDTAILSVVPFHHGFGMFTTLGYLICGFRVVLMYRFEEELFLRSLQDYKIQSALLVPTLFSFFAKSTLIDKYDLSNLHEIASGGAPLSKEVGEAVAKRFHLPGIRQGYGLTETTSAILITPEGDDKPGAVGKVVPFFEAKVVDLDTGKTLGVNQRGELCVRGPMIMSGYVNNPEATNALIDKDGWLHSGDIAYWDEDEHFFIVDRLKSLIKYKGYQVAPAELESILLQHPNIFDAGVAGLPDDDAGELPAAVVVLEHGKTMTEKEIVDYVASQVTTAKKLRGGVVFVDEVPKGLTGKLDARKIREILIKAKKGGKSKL
Summary of the method: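 Quantitative HTS format; KM concentrations of both substrates. Purified P. pyralis FLuc activity quantified from luminescence images.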

[3] = qHTS assay to identify small molecule agonists of the constitutive androstane receptor (CAR) signaling pathway - cell viability counter screen (AID 1224836); further: series mostly up to about 92 µM; nearly all actives have a fitted effect of over 45% in size
Summary of the method: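 Fluorescence from CellTiter-Fluor indicates live cells after 23 h exposure. The human hepatoma line expresses hCAR and a CYP2B6-2.2kb reporter. Incubation medium contains 0.75 uM PK11195 (final).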

[4] = qHTS assay to identify small molecule antagonists of the constitutive androstane receptor (CAR) signaling pathway - cell viability counter screen (AID 1224837); further: series mostly up to about 92 µM; nearly all actives have a fitted effect of over 45% in size
Summary of the method: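 Viability was measured with CellTiter-Fluor in a HepG2 line carrying stably transfected hCAR and a CYP2B6-2.2kb construct. Cells were exposed for 23 hr at 37 C to 15 compound concentrations with 50 nM CITCO as agonist.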

[5] = molecular target: Nuclear receptor subfamily 1 group I member 3 (Homo sapiens) (UniProt Q14994); experiment: qHTS assay to identify small molecule antagonists of the constitutive androstane receptor (CAR) signaling pathway (AID 1224838);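 further: HepG2 cells stably expressing hCAR with CYP2B6 luciferase reporter stimulated by CITCO; nearly all actives have a fitted effect of over 40% in size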; further: potency means the concentration at half of the fitted maximal effect
Nuclear receptor subfamily 1 group I member 3 (Homo sapiens), sequence (Q14994 whole entry, looked up): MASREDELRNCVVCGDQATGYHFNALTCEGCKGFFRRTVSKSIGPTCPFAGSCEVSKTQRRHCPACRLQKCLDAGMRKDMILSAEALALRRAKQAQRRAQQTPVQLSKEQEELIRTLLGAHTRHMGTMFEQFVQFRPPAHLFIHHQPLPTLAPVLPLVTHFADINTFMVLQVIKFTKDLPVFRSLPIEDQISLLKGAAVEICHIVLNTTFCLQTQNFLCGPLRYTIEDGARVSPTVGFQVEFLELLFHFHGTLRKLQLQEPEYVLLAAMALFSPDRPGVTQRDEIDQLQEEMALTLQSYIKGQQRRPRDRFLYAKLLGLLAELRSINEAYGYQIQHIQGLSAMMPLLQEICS
Summary of the method: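 Antagonist mode used CITCO at a final 50 nM to activate CAR in human hepatoma HepG2 cells carrying stable hCAR and a 2.2 kb CYP2B6 promoter-luciferase construct. Compounds were tested at 15 concentrations over 24 h, with luminescence as the end point.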

[6] = molecular target: Nuclear receptor subfamily 1 group I member 3 (Homo sapiens) (UniProt Q14994); experiment: qHTS assay to identify small molecule agonists of the constitutive androstane receptor (CAR) signaling pathway (AID 1224839); further: nearly all actives have a fitted effect of over 15% in size; further: potency means the concentration at half of the fitted maximal effect; on activation: series mostly up to about 92 µM
Summary of the method: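 Stable hCAR/CYP2B6-2.2kb HepG2 line in DMEM with 10% FBS; compounds (15 concentrations) and 0.75 uM PK11195 final, 24 h at 37 C/5% CO2, then ONE-Glo luminescence after 30 min.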

[7] = qHTS assay to identify small molecule antagonists of the estrogen related receptor signaling pathway with the pleiotropic PPARgamma coactivator (PGC) from Tox21 10K library - cell viability counter screen (AID 1224840; active means well fitted cell-killing curve with a large enough effect in the repeat runs, not every such curve was filed as active; further: nearly all actives have a fitted effect of over 40% in size)
Summary of the method: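 Multiplexed viability counter screen in the PGC/ERR cell line: cells treated with DMSO-dissolved compounds for 17.5 hours at 37 C, then viability measured as CellTiter-Fluor fluorescence.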

[8] = qHTS assay to identify small molecule antagonists of the estrogen related receptor signaling pathway with the pleiotropic PPARgamma coactivator (PGC) from Tox21 10K library (AID 1224841; call rule not given here; further: actives are mostly falling curves and most rising ones were filed inactive; nearly all actives have a fitted effect of over 50% in size; further: potency means the concentration at half of the fitted maximal effect)
Summary of the method: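 Steps: plate 2,000 PGC/ERR cells per well; incubate 6 h at 37 C with 5% CO2; transfer compounds from DMSO stocks by pin tool; incubate 18 h at 37 C; add One-Glo; measure luminescence 30 min later.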

[9] = qHTS assay to identify small molecule agonists of the estrogen related receptor signaling pathway with the pleiotropic PPARgamma coactivator (PGC) from Tox21 10K library (AID 1224842); further: nearly all actives have a fitted effect of over 15% in size
Summary of the method: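 PGC/ERR reporter cells (NTP line) were seeded 2,000 per well, rested 6 h at 37 C/5% CO2, then pin-dosed with compounds in DMSO for 18 h at 37 C; luciferase read by One-Glo luminescence after 30 min at room temperature.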

[10] = molecular target: Thyrotropin receptor (Homo sapiens) (UniProt P16473); experiment: qHTS assay to identify small molecule agonists of the thyroid stimulating hormone receptor (TSHR) signaling pathway (AID 1224843; calls by dose curve; further: nearly all actives have a fitted effect of over 45% in size)
Thyrotropin receptor (Homo sapiens), sequence (P16473 whole entry, looked up): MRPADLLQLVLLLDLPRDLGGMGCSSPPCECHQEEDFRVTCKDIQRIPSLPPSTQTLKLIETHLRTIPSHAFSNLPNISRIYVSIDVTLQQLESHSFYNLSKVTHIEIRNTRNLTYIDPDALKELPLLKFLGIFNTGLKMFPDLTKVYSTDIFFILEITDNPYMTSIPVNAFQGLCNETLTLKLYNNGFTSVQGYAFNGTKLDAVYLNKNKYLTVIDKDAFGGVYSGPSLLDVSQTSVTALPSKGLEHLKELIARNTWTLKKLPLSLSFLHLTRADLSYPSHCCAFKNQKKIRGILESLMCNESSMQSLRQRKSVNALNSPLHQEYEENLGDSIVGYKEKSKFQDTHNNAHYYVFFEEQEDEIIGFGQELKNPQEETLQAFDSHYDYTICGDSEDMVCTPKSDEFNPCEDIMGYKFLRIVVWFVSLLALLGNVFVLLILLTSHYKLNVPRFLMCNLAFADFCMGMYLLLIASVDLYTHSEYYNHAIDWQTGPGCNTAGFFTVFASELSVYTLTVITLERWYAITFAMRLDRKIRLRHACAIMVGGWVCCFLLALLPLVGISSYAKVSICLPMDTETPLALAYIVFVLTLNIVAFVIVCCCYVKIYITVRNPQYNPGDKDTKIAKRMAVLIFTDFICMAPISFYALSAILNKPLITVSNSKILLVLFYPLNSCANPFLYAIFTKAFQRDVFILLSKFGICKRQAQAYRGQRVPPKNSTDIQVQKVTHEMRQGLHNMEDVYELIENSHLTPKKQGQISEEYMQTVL
Summary of the method: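 Using 15 concentrations per compound in triplicate, cAMP production was monitored in TSHR-HEK293 cells after 30 min compound incubation at RT; HTRF reagents followed, with fluorescence intensity recorded after 1 h.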

For `NC(=O)Cc1cccc(C(=O)c2ccccc2)c1N`, the Potency [1] was “inactive”, the Potency [2] was “inactive” and the Potency [3] was “inactive”. For the same compound, the Potency [4] was “inactive”, the Potency [5] was “inactive” and the Potency [6] was “inactive”. The Potency [7] was “inactive”.
For `Cc1ccc(C=O)s1`, the Potency [1] was “inactive”, the Potency [2] was “inactive” and the Potency [3] was “inactive”. For the same compound, the Potency [4] was “inactive”, the Potency [5] was “inactive” and the Potency [6] was “inactive”. The Potency [7] was “inactive”, the Potency [8] was “inactive” and the Potency [9] was “inactive”.
For `CO[C@@]1(NC(=O)CSCC#N)C(=O)N2C(C(=O)O)=C(CSc3nnnn3C)CS[C@@H]21`, the Potency [1] was “inactive”, the Potency [2] was “inactive” and the Potency [3] was “inactive”. The Potency [4] was “inactive”, the Potency [5] was “inactive” and the Potency [6] was “inactive”. For the same compound, the Potency [7] was “inactive”.
For `COc1cc(N)c(Cl)cc1C(=O)NC1CCN(Cc2ccccc2)CC1`, the Potency [1] was “inactive”, the Potency [2] was “inactive” and the Potency [3] was “inactive”. For the same compound, the Potency [4] was “inactive”, the Potency [5] was “inactive” and the Potency [6] was 6.68 µM (active). For the same compound, the Potency [7] was “inactive” and the Potency [10] was “inactive”.
In the case of `O=C1CCC(C2CCCCC2)CC1`, the Potency [1] is reported as “inactive”, the Potency [2] is reported as “inactive” and the Potency [3] is reported as “inactive”. The Potency [4] was “inactive”, the Potency [5] was “inactive” and the Potency [6] was “inactive”. For the same compound, the Potency [7] was “inactive”, the Potency [8] was “inactive” and the Potency [9] was “inactive”. For the same compound, the Potency [10] was “inactive”.
In the case of `CC(=O)OC(C)OC(C)=O`, the Potency [1] is reported as “inactive”, the Potency [2] is reported as “inactive” and the Potency [3] is reported as “inactive”. For the same compound, the Potency [4] was “inactive”, the Potency [5] was “inactive” and the Potency [6] was “inactive”. For the same compound, the Potency [7] was “inactive” and the Potency [10] was “inactive”.
In the case of `N#CSCC(=O)O`, the Potency [1] is reported as “inactive”, the Potency [2] is reported as “inactive” and the Potency [3] is reported as “inactive”. The Potency [4] was “inactive”, the Potency [5] was “inactive” and the Potency [6] was “inactive”. The Potency [7] was “inactive”, the Potency [8] was “inactive” and the Potency [9] was “inactive”. For the same compound, the Potency [10] was “inactive”.
With `CCN[C@H]1CN(CCCOC)S(=O)(=O)c2sc(S(N)(=O)=O)cc21` the Potency [1] was “inactive”, the Potency [2] was “inactive” and the Potency [3] was “inactive”. For the same compound, the Potency [4] was “inactive”, the Potency [5] was “inactive” and the Potency [6] was “inactive”. For the same compound, the Potency [7] was “inactive”.
In the case of `CCN(CC)C(=O)N(CC)CC`, the Potency [1] is reported as “inactive”, the Potency [2] is reported as “inactive” and the Potency [3] is reported as “inactive”. For the same compound, the Potency [4] was “inactive”, the Potency [5] was “inactive” and the Potency [6] was “inactive”. For the same compound, the Potency [7] was “inactive”.
With `Cc1ccc(C)c(N)c1` the Potency [1] was “inactive”, the Potency [2] was “inactive” and the Potency [3] was “inactive”. For the same compound, the Potency [4] was “inactive”, the Potency [5] was “inactive” and the Potency [6] was “inactive”. For the same compound, the Potency [7] was “inactive”, the Potency [8] was “inactive” and the Potency [9] was “inactive”. For the same compound, the Potency [10] was “inactive”.
In the case of `Cn1cnc2c(F)c(Nc3ccc(Br)cc3Cl)c(C(=O)NOCCO)cc21`, the Potency [1] is reported as “inactive”, the Potency [2] is reported as “inactive” and the Potency [3] is reported as “inactive”. For the same compound, the Potency [4] was “inactive”, the Potency [5] was “inactive” and the Potency [6] was “inactive”. The Potency [7] was “inactive”, the Potency [8] was “inactive” and the Potency [9] was “inactive”.
In the case of `CC(C)c1ccccc1`, the Potency [1] is reported as “inactive”, the Potency [2] is reported as “inactive” and the Potency [3] is reported as “inactive”. The Potency [4] was “inactive”, the Potency [5] was “inactive” and the Potency [6] was “inactive”. For the same compound, the Potency [7] was “inactive” and the Potency [10] was “inactive”.
For `CNCCC(Oc1ccccc1OC)c1ccccc1` (stereo not drawn), the Potency [1] was “inactive”, the Potency [2] was “inactive” and the Potency [3] was “inactive”. The Potency [4] was “inactive”, the Potency [5] was “inactive” and the Potency [6] was “inactive”. The Potency [7] was “inactive”, the Potency [9] was “inactive” and the Potency [10] was “inactive”.
For `Cc1c(-c2ccccc2)oc2c(C(=O)OCCN3CCCCC3)cccc2c1=O`, the Potency [1] was “inactive”, the Potency [2] was “inactive” and the Potency [3] was “inactive”. The Potency [4] was “inactive”, the Potency [5] was “inactive” and the Potency [6] was “inactive”. The Potency [7] was “inactive” and the Potency [10] was “inactive”.
In the case of `CCCCCCCCOC(=O)CCCCCCCCC(=O)OCCCCCCCC`, the Potency [1] is reported as “inactive”, the Potency [2] is reported as “inactive” and the Potency [3] is reported as “inactive”. The Potency [4] was “inactive”, the Potency [6] was “inactive” and the Potency [7] was “inactive”. For the same compound, the Potency [8] was “inactive” and the Potency [9] was “inactive”.
With `O=c1oc2c(O)c(O)cc3c(=O)oc4c(O)c(O)cc1c4c23` the viability change, negative = cytotoxic [1] was -2.26% [at 19 µM], the Potency [2] was 12 µM (active) and the viability change, negative = cytotoxic [3] was -3.24% [at 19 µM]. For the same compound, the activity change, negative = cytotoxicity [4] was 9.67% [at 19 µM], the activation [6] was -0.67% [at 19 µM] and the viability change, negative = cytotoxic [7] was -7.93% [at 19 µM].
For `CCCCCCCOC(=O)CCC`, the Potency [1] was “inactive”, the Potency [2] was “inactive” and the Potency [3] was “inactive”. The Potency [4] was “inactive”, the Potency [5] was “inactive” and the Potency [7] was “inactive”. For the same compound, the Potency [8] was “inactive”, the Potency [9] was “inactive” and the Potency [10] was “inactive”.
For `Cc1c(C(=O)NCCO)[n+](=O)c2ccccc2n1[O-]`, the Potency [1] was “inactive”, the Potency [2] was “inactive” and the Potency [3] was “inactive”. For the same compound, the Potency [4] was “inactive”, the Potency [5] was “inactive” and the Potency [7] was “inactive”. The Potency [10] was “inactive”.
With `CC(=O)N(CC(O)CN(C(C)=O)c1c(I)c(C(=O)NCC(O)CO)c(I)c(C(=O)NCC(O)CO)c1I)c1c(I)c(C(=O)NCC(O)CO)c(I)c(C(=O)NCC(O)CO)c1I` (stereo not drawn) the Potency [1] was “inactive”, the Potency [2] was “inactive” and the Potency [3] was “inactive”. The Potency [4] was “inactive”, the Potency [5] was “inactive” and the Potency [6] was “inactive”. The Potency [7] was “inactive” and the Potency [10] was “inactive”.
In the case of `CC1=C(O)C(=O)OC1C` (stereo not drawn), the Potency [1] is reported as “inactive”, the Potency [2] is reported as “inactive” and the Potency [3] is reported as “inactive”. For the same compound, the Potency [4] was “inactive”, the Potency [5] was “inactive” and the Potency [6] was “inactive”. For the same compound, the Potency [7] was “inactive” and the Potency [10] was “inactive”.
For `CCCCNc1ccc(C(=O)OCCN(CC)CC)cc1`, the Potency [1] was “inactive”, the Potency [2] was “inactive” and the Potency [3] was “inactive”. The Potency [4] was “inactive”, the Potency [5] was “inactive” and the Potency [7] was “inactive”. The Potency [8] was “inactive”, the Potency [9] was “inactive” and the Potency [10] was “inactive”.
With `CN1CCN(c2c(F)cc3c(=O)c(C(=O)O)cn4c3c2SCC4)CC1` the Potency [1] was “inactive”, the Potency [2] was “inactive” and the Potency [3] was “inactive”. For the same compound, the Potency [4] was “inactive”, the Potency [5] was “inactive” and the Potency [6] was “inactive”. The Potency [7] was “inactive” and the Potency [10] was “inactive”.
With `CCOC(=O)NCCC[Si](OCC)(OCC)OCC` the Potency [1] was “inactive”, the Potency [2] was “inactive” and the Potency [3] was “inactive”. For the same compound, the Potency [4] was “inactive”, the Potency [5] was “inactive” and the Potency [7] was “inactive”. The Potency [8] was “inactive”, the Potency [9] was “inactive” and the Potency [10] was “inactive”.
In the case of `CC(=O)N[C@@H](CC(C)C)C(=O)O`, the Potency [1] is reported as “inactive”, the Potency [2] is reported as “inactive” and the Potency [3] is reported as “inactive”. The Potency [4] was “inactive”, the Potency [5] was “inactive” and the Potency [7] was “inactive”. The Potency [8] was “inactive” and the Potency [9] was “inactive”.
For `Cc1c(N)cccc1N`, the Potency [1] was “inactive”, the Potency [2] was “inactive” and the Potency [3] was “inactive”. For the same compound, the Potency [4] was “inactive”, the Potency [6] was “inactive” and the Potency [7] was “inactive”. The Potency [10] was “inactive”.
For `CCOC(=O)CS`, the Potency [1] was “inactive”, the Potency [2] was “inactive” and the Potency [3] was “inactive”. For the same compound, the Potency [4] was “inactive”, the Potency [5] was 56 µM (active) and the Potency [7] was “inactive”. The Potency [8] was 14.1 µM (active), the Potency [9] was “inactive” and the Potency [10] was “inactive”.
